MCL1-BIM inh = MCL1-BIM-BH3 interaction inhibition (human); Q07820; GST-MCL1 / FITC-Bim-BH3 fluorescence polarization; inhibition, % at 10.9 µM; actives 0.68% (n = 320,000); AID 2057;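 active = inhibition above the mean inhibition of all tested compounds plus 3 SD, set per campaign, cut at about 40% in these data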;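 note: 0% = DMSO wells and 100% = unlabeled Bim-BH3 peptide control; higher means more loss of mP so more displacement of Bim peptide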
Target sequence (Q07820 whole entry, looked up): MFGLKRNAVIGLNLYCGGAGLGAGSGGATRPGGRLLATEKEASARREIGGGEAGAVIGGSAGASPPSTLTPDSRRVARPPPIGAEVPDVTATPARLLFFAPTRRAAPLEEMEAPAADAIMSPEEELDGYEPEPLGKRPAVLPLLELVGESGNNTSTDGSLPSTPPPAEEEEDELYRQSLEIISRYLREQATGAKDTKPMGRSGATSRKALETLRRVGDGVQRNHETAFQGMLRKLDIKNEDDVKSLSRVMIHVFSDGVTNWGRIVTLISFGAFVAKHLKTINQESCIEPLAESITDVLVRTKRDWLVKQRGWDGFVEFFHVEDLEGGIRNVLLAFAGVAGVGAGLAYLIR
Keap1 Nrf2 FP = inhibitors of human Keap1-Nrf2 protein-protein interaction; Q14145; Keap1 Kelch-Nrf2 peptide fluorescence polarization, 1536-well; inhibition, % at 9.4 µM; actives 0.15% (n = 340,000); AID 504523; in the data active = inhibition above about 12%; inconclusive = no clear call, values can overlap the other calls; inactive = below about 7.3%;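 note: human Keap1 Kelch domain with fluorescein labeled Nrf2 9mer peptide probe; 0% = neutral control wells and 100% = peptide positive control; higher means more block of Keap1 binding to Nrf2 peptide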
C-LANA FP = KSHV C-LANA DNA binding inhibition. inhibition, % at 9 µM. MBP-C-LANA/FAM-LBS DNA binding, fluorescence polarization. actives 0.078% (n = 340,000);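 active = highest replicate inhibition at or above 60% at 9 µM, even if other replicates fall short; inactive = all replicates below 60% inhibition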;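 note: 0% = neutral control wells and 100% = 4 µM acridine orange control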
GLD-1 RNA inh = GLD-1-TGE RNA interaction inhibition (C. elegans). purified GLD-1 + fluorescein TGE RNA, fluorescence polarization. inhibition, % at 5.96 µM. actives 0.44% (n = 320,000). AID 2280;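 active = percent inhibition above a per-plate cutoff, the plate mean of test compounds plus 3 SD, cut at about 30% in these data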;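 note: 0% = DMSO wells with GLD-1 and probe and 100% = wells lacking GLD-1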
BCLXL inh = inhibitors of human Bcl-xL; GST-Bcl-xL / FITC-Bim BH3 peptide fluorescence polarization; inhibition, % at 10.9 µM; actives 0.7% (n = 320,000); AID 2129;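 active = inhibition above the mean of all tested compounds plus 3 SD, cutoff set per campaign, cut at about 30% in these data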;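 note: 0% = DMSO wells and 100% = unlabeled Bim-BH3 peptide competitor; inhibitors lower millipolarization by displacing the labeled peptide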
Target sequence (Q07817 whole entry, looked up): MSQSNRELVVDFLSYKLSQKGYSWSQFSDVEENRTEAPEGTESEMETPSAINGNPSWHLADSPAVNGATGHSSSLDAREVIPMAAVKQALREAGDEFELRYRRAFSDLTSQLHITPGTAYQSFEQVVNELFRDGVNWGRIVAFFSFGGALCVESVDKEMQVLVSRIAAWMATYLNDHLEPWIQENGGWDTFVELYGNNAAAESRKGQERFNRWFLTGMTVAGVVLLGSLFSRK
E coli Lon inh = E. coli protease La inhibition | P0A9M0 | purified E. coli Lon protease, fluorescence polarization | inhibition, % at 7.94 µM | actives 0.42% (n = 360,000) | AID 602123; in the data active = inhibition above about 13%, passing the limit was not always enough;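 note: 0% = enzyme with probe and DMSO and 100% = no enzyme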
E coli Lon conf = confirmation of E. coli Lon protease inhibitors | shares compounds with E coli Lon inh | purified E. coli Lon, fluorescence polarization | inhibition, % at 7.94 µM | actives 31% (n = 1,400) | AID 602230; in the data active = inhibition above about 16%;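 note: 0% = enzyme with probe and DMSO and 100% = no enzyme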
Active calls of the source: *; ? = inconclusive; nt = not tested or not shown; + = active, no number. An excerpt weighted towards active compounds, which were near 1.3% of everything screened.

SMILES	MCL1-BIM inh	Keap1 Nrf2 FP	C-LANA FP	GLD-1 RNA inh	BCLXL inh	E coli Lon inh	E coli Lon conf
O=C(CN(C(=O)Cn1nnc(-c2ccc(F)cc2)n1)c1ccc(F)cc1)NC1CCCC1	-2.8	1.9	-1.2	7.6	3.3	18.4*	0.6
COc1cc(/C=C/CN2CCC(C(=O)NC(c3ccc(F)cc3)c3ccc4ccccc4n3)CC2)ccc1OC(C)=O (stereo unspecified)	nt	nt	nt	nt	nt	25.5*	1.0
COc1ccc(Cl)cc1N1C(=O)/C(=C/c2sccc2C)N=C1SCC(=O)NC1CC1	nt	nt	nt	nt	nt	-6.4	nt
Cc1cccc(C)c1NC(=O)c1c[nH]c2ccccc12	10.4	-1.3	0.4	-3.9	7.7	-0.7	nt
CCCS(=O)(=O)c1c(S(=O)(=O)CCC)c2c(N)cccn2c1C(=O)c1ccccc1	-4.8	-1.0	2.0	18.1	8.3	-13.7	nt
O=CNCCCc1nc2ccccc2n1CCc1ccccc1	nt	-3.5	4.8	nt	nt	18.0*	4.5
C[C@@H](NC(=O)[C@@H]1CCCN1C(=O)[C@@H]1CCCN1C(=O)c1cccc2ccccc12)c1ccccc1	nt	nt	nt	nt	nt	0.8	nt
O=C(NCc1ccccc1)c1ccc(CS(=O)Cc2cccc(Cl)c2)o1 (stereo unspecified)	nt	nt	nt	nt	nt	-1.6	nt
Cc1ncc([N+](=O)[O-])n1CC(=O)Nc1cccc(C(F)(F)F)c1	5.3	-2.6	2.9	1.1	9.7	29.3*	-91.4
CCN(CC)c1ccc(N=C2C=CC(=O)C=C2NC(C)=O)cc1	nt	nt	nt	nt	nt	37.6*	-10.8
S=C(NCCCc1cnc[nH]1)NCCCN(Cc1ccc(Cl)cc1)c1ccc(Br)cn1	nt	nt	nt	nt	nt	-2.8	nt
Cc1ccc(-c2nnn(C/C(N)=N/O)n2)cc1	-1.8	-0.2	0.2	-30.3	2.7	-2.6	nt
COC/C=C/C1=CC2=CC(=O)C(C)(OC(=O)c3cnc4ccccc4n3)C(=O)C2=CN1CCCCO (stereo unspecified)	11.7	-0.4	2.3	11.7	13.8	10.0	nt
CC(C)NC(=O)NC(=O)CSc1nncs1	5.3	-2.5	2.8	-5.9	4.6	-5.1	nt
Cc1ccc(-c2cc(NC=O)c3ncc(-c4cnn(C)c4)n3c2)cc1	nt	nt	nt	nt	nt	-80.0	nt
C[C@@H]1CCCCO[C@H](CN(C)C(=O)Nc2cccc3ccccc23)[C@@H](C)CN([C@H](C)CO)C(=O)c2cc(NC(=O)c3ccccc3)ccc2O1	nt	nt	nt	nt	nt	-10.6	nt
CC(C)=CCCC(C)CN1CCC(n2nccc2NC(=O)c2cccnc2)CC1 (stereo unspecified)	-7.5	3.7	9.8	3.2	-3.6	-4.5	nt
Cc1cc(NC(=O)COC(=O)c2cc(S(=O)(=O)N3CCOCC3)ccc2N2CCCCC2)no1	-10.8	0.2	-1.7	-2.6	-8.0	53.7*	9.4
Cc1cccnc1NC(=O)Nc1cccc(F)c1	nt	nt	nt	nt	nt	-2.1	nt
CC1CC(=O)c2cnc(NCC3CCCO3)nc2C1 (stereo unspecified)	18.4	-3.5	2.1	15.1	14.4	15.7*	-0.9
CCCCn1c(N)c(N(CCC(C)C)C(=O)C2=COCCO2)c(=O)[nH]c1=O	19.8	1.9	0.5	11.9	16.1	36.2*	4.5
C=CCOn1c(=O)c(-c2ccccc2)[n+]([O-])c2ccccc21	-3.6	-4.8	-0.2	7.8	-1.5	3.6	nt
Fc1ccccc1CNc1nc(NCC2CC2)nc2ccsc12	nt	nt	nt	nt	nt	12.3*	-5.8
CC1(C)Cc2cccc(OCC(=O)NCc3ccccc3F)c2O1	0.1	0.7	1.1	3.0	-1.2	-9.9	nt
CCOC(=O)C1=C(C)NC2=C(C(=O)C(C(=O)OCC)C(c3ccco3)C2)C1c1ccccn1 (stereo unspecified)	10.4	-3.3	1.0	7.5	3.0	44.4*	-0.6
SMILES	MCL1-BIM inh	Keap1 Nrf2 FP	C-LANA FP	GLD-1 RNA inh	BCLXL inh	E coli Lon inh	E coli Lon conf
Cc1cccc(C)c1OCc1cc(C(=O)N2CCC(C3CCCCC3)C2)no1 (stereo unspecified)	-5.6	-2.6	-1.6	3.8	0.1	-0.7	nt
COC(=O)c1nn(-c2cccc(C(F)(F)F)c2)ccc1=O	1.8	-3.0	-1.2	9.1	5.3	19.5*	-8.8
CS(=O)(=O)Nc1ccc(C2=NN(C(=O)CCCC(=O)O)C(c3cccs3)C2)cc1 (stereo unspecified)	1.1	-2.4	0.9	-0.9	-1.8	4.5	nt
CN(C)CCCN1C(=O)c2cccc3c(Br)ccc(c23)C1=O	38.9	-1.5	2.4	22.4	35.1*	31.2*	67.6*
COC(=O)CCC(=O)OC1(C)C(=O)C=C2C=C(C3CC3)N(C(CO)CO)C=C2C1=O (stereo unspecified)	9.2	-6.4	3.0	8.9	9.7	26.8*	6.8
COc1ccc2[nH]c3c(c2c1)CCNC3C1CC=C(C)CC1 (stereo unspecified)	0.2	-2.3	-0.6	-2.4	3.3	2.9	nt
CC(=O)OC1CC(C)(C)N(OC(=O)c2ccccc2)C(C)(C)C1	-3.5	2.1	0.0	0.4	-0.2	14.8*	6.3
CCCN1C(=O)c2cccc3c(N4CCCCC4)ccc(c23)C1=O	35.3	-3.5	3.4	34.9*	43.0*	73.6*	-22.9
O=C(COC(=O)Cc1ccc(F)cc1)NC1CCCC1	6.9	1.6	0.7	-2.4	3.1	-11.1	nt
Cc1cccc(/C=N/NC(=O)C(C)Nc2cccc3ccccc23)n1 (stereo unspecified)	32.4	2.9	7.7	3.4	2.2	61.5*	104.7*
O=C(CSCC(=O)OCn1nnc2ccccc2c1=O)Nc1ccc(Cl)cc1	3.8	-5.7	0.6	-3.1	3.9	17.1*	8.9
COC(=O)c1ccc(OC(=O)c2cccnc2SC)cc1	-10.1	1.3	-1.2	-7.7	-7.9	87.7*	-15.8
COc1ccc(C(C)=O)cc1OCc1ccccc1	nt	nt	nt	nt	nt	0.6	nt
O=C(/C=C(/c1ccc(Cl)cc1)n1cncn1)c1ccccc1	7.3	0.6	2.0	6.0	4.7	-9.1	nt
O=C(NCc1ccccc1)c1ccc2c(=O)n(CCCN3CCCC3=O)c(=S)[nH]c2c1	-3.8	-3.4	0.0	0.1	0.5	-1.1	nt
O=C(NNc1ccc(Cl)cc1)c1c(F)cccc1Cl	-8.4	3.6	2.6	0.5	10.3	-9.8	nt
c1ccc(-c2nc3c4ccccc4ccn3c2Cc2ccsc2)cc1	nt	nt	nt	nt	nt	1.8	nt
COCCNC(=O)c1cc2c(c(-c3cccc(C#Cc4ccc(OC)c(OC)c4)c3)n1)[C@H](CCO)N(S(=O)C(C)(C)C)C2 (stereo partly specified)	nt	nt	nt	nt	nt	-25.4	nt
Cn1c(CNc2ccc(Cl)cc2)nnc1SCc1ccccc1	7.2	-1.5	-1.7	-0.9	3.8	+	2.5
COc1cccc(-c2nc(CS(=O)(=O)CC(=O)N3CCc4ccccc43)c(C)o2)c1	0.8	4.5	0.9	5.8	5.2	-9.0	nt
CC(NC(=O)c1ccccc1Cl)C1CC2CCC1C2 (stereo unspecified)	3.8	-1.5	0.3	-0.1	0.8	17.4*	-3.5
O=C1CCCc2ccccc2N1Cc1ccc(Cl)cc1Cl	-5.9	-3.8	-1.0	0.1	-1.8	18.0*	-0.6
CCn1c(CCC(=O)N(C)CC(=O)Nc2cccc(F)c2)nc2cc(S(=O)(=O)N(C)C)ccc21	-18.6	-4.6	2.9	2.9	-19.1	15.3*	5.1
